ELG1 DNA repair: qHTS screen for small molecules that inhibit ELG1-dependent DNA repair in human embryonic kidney (HEK293T) cells expressing luciferase-tagged ELG1; HEK293T ELG1-luciferase reporter, luminescence, 16 h; DNA damage induced by 5-fluorouridine; Potency, µM (titrated, usually from 46.1 µM), without a hit: at the top dose activity change, negative = inhibition, actives largely listed as inhibitors; 2.3% of 330,000 active; AID 504467, 2011; further: potency means the concentration at half of the fitted maximal effect; nearly all actives have a fitted effect of over 55% in size
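DMSO vehicle served as the neutral condition. Each well held 2,000 cells given 5-fluorouridine plus compound; after 16 hr at 37 °C/5% CO2, ONE-Glo was added and luciferase measured 30 min later.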
HT1080-NT tox: qHTS for induction of synthetic lethality in tumor cells producing 2HG: qHTS for the HT-1080-NT fibrosarcoma cell line; HT-1080-NT fibrosarcoma viability, CellTiter-Glo ATP luminescence, 48 h; Potency, µM (highest dose often 46.1 µM), for the others: at the top dose activity, negative = less viability, actives largely listed as cytotoxic; 1.6% of 360,000 active; AID 686970, 2013;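 further: NT is the 2HG producing partner of a matched IDH1 knockdown line; potency means the concentration at half of the fitted maximal effect; 0% = DMSO-treated cells and -100% = media-only wells without cells; nearly all actives have a fitted effect of over 55% in size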
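Luminescent CellTiter-Glo readout after 48 hours of compound exposure at 37 degrees C defined viability of HT-1080-NT cells. Activity was normalized to DMSO wells and cell-free media wells; concentration-response curves were fitted and assigned curve classes.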
DT40 TDP1 no CPT: qHTS for Inhibitors of human tyrosyl-DNA phosphodiesterase 1 (TDP1): qHTS in cells in absence of CPT | DT40 Tdp1-/- hTDP1 cells, no CPT, ATP luminescence, 48 h | Potency, µM (titrated, usually from 46.2 µM), for inactives: at the highest dose activity change, negative = growth inhibition, hits mostly inhibitors | 15% of 420,000 active | AID 686978, 2013; further: potency means the concentration at half of the fitted maximal effect; nearly all actives have a fitted effect of over 55% in size
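No-CPT arm: Tdp1-/-;hTDP1 DT40 cells (400/well) plus compounds, incubated ≥48 hr at 37 °C. Readout CellTiter-Glo luminescence.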
DT40 TDP1 CPT: qHTS for Inhibitors of human tyrosyl-DNA phosphodiesterase 1 (TDP1): qHTS in cells in presence of CPT; Potency, µM (titrated, usually from 46.2 µM), without a hit: top-dose activity change, negative = growth inhibition, actives largely listed as inhibitors; chicken DT40 Tdp1-/-;hTDP1 cells + 20 nM CPT, ATP luminescence, 48 h; 12% of 420,000 active; further: potency means the concentration at half of the fitted maximal effect; nearly all actives have a fitted effect of over 55% in size
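Cell growth measured by CellTiter-Glo luminescence after a minimum 48 h, 37 C compound exposure with 20 nM CPT in Tdp1-knockout DT40 cells stably expressing hTDP1, seeded 400/well; qHTS titration format.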
HT1080 IDH1KD tx: qHTS for induction of synthetic lethality in tumor cells producing 2HG: qHTS for the HT-1080-IDH1KD cell line; HT-1080 IDH1 knockdown viability, ATP luminescence, 48 h; 2% of 360,000 active; Potency, µM (titrated, usually from 46.1 µM), without a hit: at the top dose activity, negative = toxicity, most hits filed as cytotoxic; AID 686971, 2013;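 further: potency means the concentration at half of the fitted maximal effect; 0% = DMSO wells and -100% = cell-free medium wells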
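HT-1080-IDH1KD cells (IDH1 knocked down), 750/well in RPMI with 5% FBS, treated with compound 48 h at 37 degrees C. Viability by CellTiter-Glo luminescence, normalised to DMSO and no-cell wells; concentration-response curves classed.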
IL1B secr inh: qHTS for Inhibitors of Inflammasome Signaling: IL-1-beta AlphaLISA Primary Screen; 4.7% of 360,000 active; AID 743279, 2014; activity change, % at 57.5 µM; THP-1 LPS/ATP IL-1B secretion, AlphaLISA, 16 h; active compounds read low; in the data active means activity change below about -50%; inconclusive means mostly about -30% to -49%
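Secreted IL-1B measured by AlphaLISA bead assay after 16 h compound exposure of THP-1 cells; compounds (final up to 57.5 uM) added 1 h before LPS (250 ng/mL) and ATP (1.25 mM) stimulation; lower signal means less secretion.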
Active calls of the source: *; ? = inconclusive; / = no result given. The list is not random: actives were taken first. Their share in the collection is about 19%. Unless noted, the call rests on the fitted dose curve; in most records, active means well fitted curve in the direction sought with a large enough effect; inconclusive means small, poorly fitted or top-dose-only effect, or another doubt; inactive means no such curve, though single readings can be large; an effect the other way counts as inactive or inconclusive. Unless noted, on the % scale 0 is the no-effect control and ±100 the full control effect.

SMILES | ELG1 DNA repair | HT1080-NT tox | DT40 TDP1 no CPT | DT40 TDP1 CPT | HT1080 IDH1KD tx | IL1B secr inh
COc1ccccc1OCC(=O)NCC1(N2CCOCC2)CCCCC1 | / | / | -56% | ? | / | /
CCC(C)(C)n1nnnc1C(c1ccc(F)cc1)N1CCN(C(=O)c2ccco2)CC1 (stereo not given) | 0% | -3% | -15% | 0% | -3% | -6
CCCCCCN[C@H]1CCC2C3CC=C4C[C@@H](O)CC[C@]4(C)C3CC[C@@]21C (stereo not given in full) | 1% | -11% | ? | 16µM* | ? | -2
Cc1ccc(NC(=S)N(CCCN2CCCC2)Cc2cccn2Cc2ccc(Cl)cc2)cc1C | 18% | 1% | 21µM* | ? | -16% | -4
COc1ccc(NC(=O)c2ccco2)cc1NC(=O)c1cc2ccccc2o1 | ? | 14% | 15µM* | 23µM* | 2% | 11
COc1ccc(/C=N/NC(=O)c2cc(-c3ccc4c(c3)OCO4)n[nH]2)cc1OC | 15µM* | -4% | 12µM* | 18µM* | -2% | ?
CCN1CCN(c2nc(NCCO)c3ccccc3n2)CC1 | -6% | -1% | 1% | 3% | 0% | 22
O=C(c1c(Cl)nc2sccn12)N1CCN(c2cccc(Cl)c2)CC1 | ? | ? | 2.3µM* | 2.3µM* | 3.3µM* | 4
CCOC(=O)c1ccc(Nc2ccc(C(C)=O)cc2)cc1 | / | 0% | ? | ? | -12% | 0
COC(=O)c1ccc(CNCC(O)COc2ccc(-c3ccccc3)cc2)cc1 (stereo not given) | 2% | -15% | ? | ? | -10% | 14
O=C(NNC(=O)c1ccccc1F)c1cccc(S(=O)(=O)N2CCc3ccccc32)c1 | -22% | -9% | 10µM* | 18µM* | 0% | 39
O=C(C1CCCN(S(=O)(=O)c2ccc(F)cc2)C1)N1CCCCCC1 (stereo not given) | -3% | 5% | 8.2µM* | 12µM* | -6% | 11
CN(C)c1ncc2nc(-c3cc(F)cc(F)c3)c(=O)n(Cc3cccs3)c2n1 | / | / | ? | -26% | / | /
O=C(O)c1ccc(NC2(C(=O)O)CCCC2)cc1 | / | 12% | 1% | -6% | 8% | -6
CCOCCCNC(=O)C1CCN(S(=O)(=O)c2cc(Br)cc3c2N(C(=O)CC)CC3)CC1 | ? | 0% | -23% | -3% | 1% | -10
Cc1cc(C)cc(NC(=O)c2cc(CN3CCCC3)on2)c1 | / | / | -10% | 6% | / | /
Cc1cc(C)cc(N2C(=O)CS(=O)(=O)C23C(=O)N(Cc2ccc(F)cc2)c2ccc(C)cc23)c1 (stereo not given) | / | / | 21µM* | 18µM* | / | /
COc1ccc(Br)cc1C(=O)Nc1ccccc1-c1ccccc1 | -3% | ? | 29µM* | ? | -24% | 42
CC(C)[C@H](N)C(=O)NC[C@H]1CC[C@H](C(=O)N[C@@H](Cc2ccccc2)C(=O)O)CC1 | 0% | 15% | -5% | 8% | 4% | -3
N#Cc1cccc(NC(=O)N2CCC3(CC2)CCN(C(=O)c2cccc(F)c2)CC3)c1 | / | / | -29% | -9% | / | /
CCCCCn1c(NCc2ccccc2OC)nc2ccccc21 | / | / | 21µM* | ? | / | /
N#C/C(=C\c1cccc([N+](=O)[O-])c1)C(=O)Nc1cccnc1 | 3% | -15% | -12% | -2% | -4% | 38
COc1ccccc1C1=NN(C(=S)Nc2ccccc2)C(c2ccco2)C1 (stereo not given) | ? | -2% | ? | ? | -6% | 8
Cc1ccc(C(=O)NCC(=O)OC(C)C(=O)NC2CCCCC2C)cc1C (stereo not given) | 21% | 7% | -13% | 11% | 3% | 21
CCCCC(C)(O)C/C=C/[C@H]1[C@H](O)CC(=O)[C@@H]1CCCCCCC(=O)OC (stereo not given in full) | ? | / | 1.5µM* | ? | / | /
SMILES | ELG1 DNA repair | HT1080-NT tox | DT40 TDP1 no CPT | DT40 TDP1 CPT | HT1080 IDH1KD tx | IL1B secr inh
Cc1nc2ccc(NS(=O)(=O)c3ccc(F)cc3F)cc2s1 | 0% | 6% | ? | ? | 0% | 27
O=C(C1=C(O)C(=O)N(CCN2CCOCC2)C1c1ccc([N+](=O)[O-])cc1)c1cccs1 (stereo not given) | 21% | 19% | -20% | -8% | 17% | 7
COC(=O)c1ccc(C)c(NC(=O)C(CCSC)NC(=O)c2cc(OC)c(OC)c(OC)c2)c1 (stereo not given) | ? | -20% | -16% | 7% | -1% | 20
COCCCN=C1NN=C(c2cc(C)n(Cc3ccccc3Cl)c2C)CS1 | ? | 4.6µM* | 2.3µM* | ? | 7.3µM* | ?
CCCCSc1oc(-c2ccco2)nc1S(=O)(=O)c1ccccc1 | -7% | -1% | ? | ? | -11% | ?
Cc1cc(C)c2c(N)c(C(=O)N3CCCCCC3)sc2n1 | 14% | 8% | -24% | 15µM* | 2% | -17
O=C(NCc1ccc(F)cc1)c1cccc2c1C(=O)c1ccc(Cl)cc1S2(=O)=O | 13% | / | / | / | / | /
